Results filed as inconclusive are left out. Calls of active or inactive are those of the source. The call rests on the fitted dose curve; in most records, active means well fitted cell-killing curve with a large enough effect; inconclusive means small, poorly fitted or top-dose-only effect, or effect the other way; inactive means no such curve, though single readings can be large or run the other way.
Experiment: Quantitative High-Throughput drug screen in 47 multiple myeloma cell lines against the NCATS MIPE library collection: Karpas417_ECACC cell viability assay (AID 1918961)
Conditions: Karpas417 myeloma viability, CellTiter-Glo ATP luminescence, 48 h; viability (% of DMSO): at 45.8 µM (top of the series)
From the text: PI: Beverly A. Mock Ph.D.
Laboratory of Cancer Biology and Genetics,
Center for Cancer Research, National Cancer Institute,
National Institute of Health, Bethesda, Maryland
Drug resistance and disease progression are common in multiple myeloma (MM) patients, underscoring the need for new therapeutic combinations. […] We hypothesized that effective combinations would reduce MYC expression and enhance p16 activity. […] These preclinical data identify potentially useful drug combinations for evaluation in drug-resistant MM and reveal potential mechanisms of combined drug sensitivity.
Described herein is the primary MIPE qHTS used to cherrypick compounds. Validated compounds were then further tested for potential synergistic activiy.
[1] Peat TJ, Gaikwad SM, Dubois W, Gyabaah-Kessie N, Zhang S, Gorjifard S, Phyo Z, Andres M, Hughitt VK, Simpson RM, Miller MA, Girvin AT, Taylor A, Williams D, D'Antonio N, Zhang Y, Rajagopalan A, Flietner E, Wilson K, Zhang X, Shinn P, Klumpp-Thomas C, McKnight C, Itkin Z, Chen L, Kazandijian D, Zhang J, Michalowski AM, Simmons JK, Keats J, Thomas CJ, Mock BA. Drug combinations identified by high-throughput screening promote cell cycle transition and upregulate Smad pathways in myeloma. Cancer Lett. 2023 Aug 1;568:216284. doi: 10.1016/j.canlet.2023.216284. Epub 2023 Jun 24. PMID: 37356470; PMCID: PMC10408729.
SEQUENCE No. (e.g., 1, 2, 3, etc.); […] (e.g., Cells, Incubation, Reagent, etc.); VALUE and DESCRIPTION.
1; Cells; 5 uL; white, solid bottom 1536-well Greiner assay plate.
2; Compounds; 23 nL; Kalypsis pin tool (Wako USA) equipped with a 1536-well pin head to transfer to the assay plates.
3; Incubation; 48 hours; 37C incubation.
4; Reagent;5uL; CellTiter Glo (Promega).
5; Detector; 425V; Luminescence; Viewlux PerkinElmer.
NOTES (numbers refer to Sequence numbers above)
1. The cell-based screening methods employed in this study were like those previously published. Briefly, the corresponding myeloma cell lines were screened in 1,536-well plates with 500 cells, 5-uL per well for inhibition of cell viability (assessed by measuring ATP levels with CellTiterGlo).
2. NCATS MIPE 4.0 library of approved and investigational drugs were added using the Kalypsis pin tool. Wells treated with DMSO only for 100% viability and media only wells for 0% viability were used as controls.
3. The assay plates were covered and incubated for 48 hours in a 37C, 5% CO2 incubator with controlled humidity.
4. After 48 hours, CellTilter-GloTM luminescent substrate mix (Promega) reagent was added to the assay plate and plates we incubated for 5 min at room temperature.
5. Signal was measured as median relative luminescence units on a ViewLux (PerkinElmer) multiplate reader.
[1] Heske CM, Davis MI, Baumgart JT, Wilson K, Gormally MV, Chen L, Zhang X, Ceribelli M, Duveau DY, Guha R, Ferrer M, Arnaldez FI, Ji J, Tran HL, Zhang Y, Mendoza A, Helman LJ, Thomas CJ. Matrix Screen Identifies Synergistic Combination of PARP Inhibitors and Nicotinamide Phosphoribosyltransferase (NAMPT) Inhibitors in Ewing Sarcoma. Clin Cancer Res. 2017 Dec 1;23(23):7301-7311. doi: 10.1158/1078-0432.CCR-17-1121. Epub 2017 Sep 12. PMID: 28899971; PMCID: PMC6636827.
Potency means the concentration at half of the fitted maximal effect.

Question: With `O=C(CCCCCCC(=O)Nc1ccccc1)NO` as the compound, how does the Potency read?
Answer: Its Potency is 1.05 µM (active).

Question: With `Cc1[nH]c(C=C2C(=O)Nc3ccc(S(=O)(=O)Cc4c(Cl)cccc4Cl)cc32)c(C)c1C(=O)N1CCC[C@H]1CN1CCCC1` as the compound, how does the Potency read?
Answer: Its Potency is 1.48 µM (active).

Question: For `COc1ccc(-c2coc3cc(O)ccc3c2=O)cc1`, which Potency is on record?
Answer: Its Potency is “inactive”.

Question: Which Potency does the source give for `O=c1c(O)c(-c2ccc(O)cc2)oc2cc(O)cc(O)c12` here?
Answer: Its Potency is 16.6 µM (active).

Question: Which Potency does the source give for `COc1cc2nc(-c3ccc(N4CCN(C)CC4)cc3)nc(NCCN3CCOCC3)c2cc1OC` here?
Answer: Its Potency is 0.0166 µM (active).

Question: For `Cc1cnc(C(=O)O)c[n+]1[O-]`, which Potency is on record?
Answer: Its Potency is “inactive”.

Question: With `CC(C)(C)C(=O)Oc1ccc2c(c1)nc(NC(=O)c1cccc([N+](=O)[O-])c1)n2CCCO` as the compound, how does the Potency read?
Answer: Its Potency is “inactive”.

Question: With `CC(=Cc1ccccc1)C=C1SC(=S)N(CC(=O)O)C1=O` as the compound, how does the Potency read?
Answer: Its Potency is “inactive”.

Question: With `CC[C@]1(O)C[C@@H]2CN(CCc3c([nH]c4ccccc34)[C@@](C(=O)OC)(c3cc4c(cc3OC)N(C=O)[C@@H]3C45CCN4CC=C[C@](CC)([C@H]45)[C@@H](OC(C)=O)[C@]3(O)C(=O)OC)C2)C1` (stereo not given in full) as the compound, how does the Potency read?
Answer: The Potency was “inactive”.

Question: For `Cc1c(O)cccc1C(=O)N[C@@H](CSc1ccccc1)[C@H](O)CN1C[C@H]2CCCC[C@@H]2C[C@@H]1C(=O)NC(C)(C)C`, which Potency is on record?
Answer: The Potency was 14.8 µM (active).

Question: For `COc1cc(NC(=O)c2ccc(-c3ccc(Cl)cc3)o2)cc(OC)c1`, which Potency is on record?
Answer: Its Potency is 2.96 µM (active).

Question: With `C[C@]12CC[C@@H]3c4ccc(O)cc4CC[C@H]3[C@H]1C[C@@H](O)[C@H]2O` as the compound, how does the Potency read?
Answer: The Potency was “inactive”.

Question: Which Potency does the source give for `CON=C(C(=O)N[C@@H]1C(=O)N2C(C(=O)OCOC(=O)C(C)(C)C)=C(C=Cc3scnc3C)CS[C@H]12)c1csc(N)n1` here?
Answer: The Potency was 20.9 µM (active).

Question: For `Cc1ccn(-c2ccc(-c3ncco3)cc2)c(=O)c1-c1ccc2nc(N)ncc2c1`, which Potency is on record?
Answer: Its Potency is 5.26 µM (active).

Question: Which Potency does the source give for `CCS(=O)(=O)N1CC(CC#N)(n2cc(-c3ncnc4[nH]ccc34)cn2)C1` here?
Answer: The Potency was 0.105 µM (active).

Question: For `NC1=N[C@@]2(c3cc(NC(=O)c4ccc(F)cn4)ccc3F)COC[C@@H]2CS1`, which viability (% of DMSO) is on record?
Answer: Its viability (% of DMSO) is 105% (active).

Question: With `Nc1ncnc2c1ncn2[C@@H]1O[C@@H](CO)[C@H](O)[C@H]1O` as the compound, how does the Potency read?
Answer: The Potency was “inactive”.

Question: Which viability (% of DMSO) does the source give for `CCCCCN(C)CCC(O)(P(=O)(O)O)P(=O)(O)O` here?
Answer: Its viability (% of DMSO) is 78.6% (active).

Question: For `Cc1ccc(Nc2cc(-c3cccc(N4C(=O)c5ccccc5C4=O)c3)ncn2)cc1NS(C)(=O)=O`, which Potency is on record?
Answer: The Potency was 4.69 µM (active).

Question: For `Nc1nc(F)nc2c1ncn2[C@@H]1O[C@H](COP(=O)(O)O)[C@@H](O)[C@H]1O`, which Potency is on record?
Answer: Its Potency is 4.18 µM (active).

Question: Which Potency does the source give for `C[N+](C)(C)CC(=O)O` here?
Answer: The Potency was “inactive”.

Question: Which Potency does the source give for `CCOC(CN1C(=O)[C@](CC(=O)Nc2ccc(C)cc2)(NC(=O)Nc2ccc(C)cc2)c2ccccc21)OCC` here?
Answer: The Potency was 16.6 µM (active).

Question: For `Oc1ccc(C2=Cc3ccc(O)cc3OC2)cc1`, which Potency is on record?
Answer: Its Potency is 2.64 µM (active).

Question: With `CCOC(=O)O[C@]1(C(=O)OCCl)CC[C@@H]2[C@H]3CCC4=CC(=O)C=C[C@]4(C)[C@@H]3[C@@H](O)C[C@@]21C` as the compound, how does the viability (% of DMSO) read?
Answer: Its viability (% of DMSO) is 78.2% (active).

Question: For `COc1ccc2c(Oc3ccc(NC(=O)c4c(C)n(CC(C)(C)O)n(-c5ccccc5)c4=O)cc3F)ccnc2c1`, which Potency is on record?
Answer: Its Potency is “inactive”.

Question: With `NS(=O)(=O)c1cccc2c1C(=O)c1cccc(O)c1C2=O` as the compound, how does the Potency read?
Answer: The Potency was 0.148 µM (active).

Question: For `O=C(NCc1ccccc1)c1csc(Nc2ccncn2)n1`, which Potency is on record?
Answer: The Potency was 10.5 µM (active).

Question: For `CC1(C)O[C@H]2C[C@@H]3[C@H]4CCC5=CC(=O)C=C[C@]5(C)[C@@]4(F)[C@@H](O)C[C@]3(C)[C@]2(C(=O)CO)O1`, which Potency is on record?
Answer: The Potency was 0.0118 µM (active).

Question: For `COc1cc(O)c2c(c1)C(=O)c1cc(C)cc(O)c1C2=O`, which Potency is on record?
Answer: Its Potency is “inactive”.

Question: Which Potency does the source give for `Cc1ccc(C(C)(O)c2nc3ccccc3s2)c(C)c1` (stereo not given) here?
Answer: Its Potency is “inactive”.

Question: With `CC(=NNC(=S)N1CCC1)c1ccccn1` as the compound, how does the Potency read?
Answer: The Potency was “inactive”.

Question: With `CS(=O)c1ccc(-c2nc(-c3ccc(F)cc3)c(-c3ccncc3)[nH]2)cc1` (stereo not given) as the compound, how does the Potency read?
Answer: Its Potency is 3.82 µM (active).

Question: For `Clc1ccc(-c2nc3sccn3c2C=NOCc2ccc(Cl)c(Cl)c2)cc1`, which Potency is on record?
Answer: Its Potency is “inactive”.

Question: Which Potency does the source give for `O=C1NC(=O)C(=Cc2ccc(-c3ccc(F)cc3)o2)S1` here?
Answer: Its Potency is 1.66 µM (active).

Question: For `Clc1ccc(C(c2ccc(Cl)cc2)n2cc[n+](CC(OCc3ccc(Cl)cc3Cl)c3ccc(Cl)cc3Cl)c2)cc1` (stereo not given), which Potency is on record?
Answer: The Potency was 8.33 µM (active).

Question: Which viability (% of DMSO) does the source give for `C=C1C(=O)OC(CCCCCCCC)C1C(=O)O` (stereo not given) here?
Answer: The viability (% of DMSO) was 74% (active).

Question: For `COCCOc1nc(-c2ccc(Cl)c(Cl)c2)n(-c2ccc(NC(=O)CCl)cc2)n1`, which Potency is on record?
Answer: The Potency was 16.6 µM (active).

Question: For `O=C(O)C=Cc1ccc(O)c(O)c1`, which Potency is on record?
Answer: The Potency was 14.8 µM (active).

Question: For `NC(=O)c1ccc2nc(-c3ccc(Oc4ccc(Cl)cc4)cc3)[nH]c2c1`, which Potency is on record?
Answer: The Potency was 0.187 µM (active).

Question: With `COc1ncc(-c2ccc3nccc(-c4ccnnc4)c3c2)cc1NS(=O)(=O)c1ccc(F)cc1F` as the compound, how does the Potency read?
Answer: Its Potency is “inactive”.

Source: PubChem BioAssay (NCATS)
